Results on 26 sequences are retold here after publication doi:10.1101/2024.03.05.583629.

Chain of pT7_6His-AlfaTag-HOXD13 (P35453 263-343): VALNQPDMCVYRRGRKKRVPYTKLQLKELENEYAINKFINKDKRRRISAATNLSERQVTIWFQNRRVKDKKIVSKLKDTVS

The test has as its target pT7_6His-AlfaTag-HOXD13 (human, UniProt P35453 263-343). Kind of test: PADIT-seq. The conditions noted are these: dsDNA, one strand shown.
In the case of “CTCGAGGATATCAAGATCTGGCCTCGGCCTCTTAAAAGGAACCTCTAGCTAGCCGACTCACTATAGGGATAATCGCCCTGAGCAAAGACC”, the binding signal was determined as 2.2 ± 0.0925 log2FC.
With “CTCGAGGATATCAAGATCTGGCCTCGGCGAGGTAAAAGGAACCTCTAGCTAGCCGACTCACTATAGGGATAATCGCCCTGAGCAAAGACC” the figure was -0.51 ± 0.0909 log2FC; with “CTCGAGGATATCAAGATCTGGCCTCGGCGCGTACGCGGGAACCTCTAGCTAGCCGACTCACTATAGGGATAATCGCCCTGAGCAAAGACC”, -1.05 ± 0.139 log2FC.
With “CTCGAGGATATCAAGATCTGGCCTCGGCTATCCACGCGGAACCTCTAGCTAGCCGACTCACTATAGGGATAATCGCCCTGAGCAAAGACC” the figure was -1.03 ± 0.113 log2FC; with “CTCGAGGATATCAAGATCTGGCCTCGGCCGCTATCGCGGAACCTCTAGCTAGCCGACTCACTATAGGGATAATCGCCCTGAGCAAAGACC”, -0.806 ± 0.119 log2FC; with “CTCGAGGATATCAAGATCTGGCCTCGGCTCTGTAAAAGGAACCTCTAGCTAGCCGACTCACTATAGGGATAATCGCCCTGAGCAAAGACC”, 1.83 ± 0.0871 log2FC.
On to “CTCGAGGATATCAAGATCTGGCCTCGGCGTTTTATTTGGAACCTCTAGCTAGCCGACTCACTATAGGGATAATCGCCCTGAGCAAAGACC”, for which the binding signal came to 2.98 ± 0.0869 log2FC.
The sequence “CTCGAGGATATCAAGATCTGGCCTCGGCGATTTAAAAGGAACCTCTAGCTAGCCGACTCACTATAGGGATAATCGCCCTGAGCAAAGACC” yielded a binding signal of 2.1 ± 0.071 log2FC.
The sequence “CTCGAGGATATCAAGATCTGGCCTCGGCCTTTTAGGGGGAACCTCTAGCTAGCCGACTCACTATAGGGATAATCGCCCTGAGCAAAGACC” came in with a binding signal of 1.1 ± 0.083 log2FC.
With “CTCGAGGATATCAAGATCTGGCCTCGGCCGCCCATCTGGAACCTCTAGCTAGCCGACTCACTATAGGGATAATCGCCCTGAGCAAAGACC” the figure was -0.946 ± 0.119 log2FC; with “CTCGAGGATATCAAGATCTGGCCTCGGCAGAGTAAAAGGAACCTCTAGCTAGCCGACTCACTATAGGGATAATCGCCCTGAGCAAAGACC”, 0.253 ± 0.1 log2FC; with “CTCGAGGATATCAAGATCTGGCCTCGGCTTTTTAGCAGGAACCTCTAGCTAGCCGACTCACTATAGGGATAATCGCCCTGAGCAAAGACC”, 0.699 ± 0.0959 log2FC.
In turn, “CTCGAGGATATCAAGATCTGGCCTCGGCCTAATAAAAGGAACCTCTAGCTAGCCGACTCACTATAGGGATAATCGCCCTGAGCAAAGACC” showed a binding signal of 3.06 ± 0.0911 log2FC.
With “CTCGAGGATATCAAGATCTGGCCTCGGCGTTTTAAGCGGAACCTCTAGCTAGCCGACTCACTATAGGGATAATCGCCCTGAGCAAAGACC” the figure was 0.144 ± 0.109 log2FC; with “CTCGAGGATATCAAGATCTGGCCTCGGCCTTTTACGTGGAACCTCTAGCTAGCCGACTCACTATAGGGATAATCGCCCTGAGCAAAGACC”, 2.16 ± 0.0717 log2FC; with “CTCGAGGATATCAAGATCTGGCCTCGGCCTTTTATGAGGAACCTCTAGCTAGCCGACTCACTATAGGGATAATCGCCCTGAGCAAAGACC”, 3.45 ± 0.0923 log2FC.
With “CTCGAGGATATCAAGATCTGGCCTCGGCCTTTTATGTGGAACCTCTAGCTAGCCGACTCACTATAGGGATAATCGCCCTGAGCAAAGACC” the figure was 2.69 ± 0.0743 log2FC; with “CTCGAGGATATCAAGATCTGGCCTCGGCACTTTAAAAGGAACCTCTAGCTAGCCGACTCACTATAGGGATAATCGCCCTGAGCAAAGACC”, 2.07 ± 0.0674 log2FC.
With “CTCGAGGATATCAAGATCTGGCCTCGGCGTTTTAATGGGAACCTCTAGCTAGCCGACTCACTATAGGGATAATCGCCCTGAGCAAAGACC” the figure was 2.46 ± 0.0744 log2FC; with “CTCGAGGATATCAAGATCTGGCCTCGGCTAGATAAAAGGAACCTCTAGCTAGCCGACTCACTATAGGGATAATCGCCCTGAGCAAAGACC”, 0.188 ± 0.107 log2FC.
For “CTCGAGGATATCAAGATCTGGCCTCGGCACTGTAAAAGGAACCTCTAGCTAGCCGACTCACTATAGGGATAATCGCCCTGAGCAAAGACC”, the binding signal stood at 1.95 ± 0.0803 log2FC.
With “CTCGAGGATATCAAGATCTGGCCTCGGCTTTATAAAAGGAACCTCTAGCTAGCCGACTCACTATAGGGATAATCGCCCTGAGCAAAGACC” the figure was 2.35 ± 0.0828 log2FC; with “CTCGAGGATATCAAGATCTGGCCTCGGCCGCTAACGCGGAACCTCTAGCTAGCCGACTCACTATAGGGATAATCGCCCTGAGCAAAGACC”, -0.899 ± 0.132 log2FC.
With “CTCGAGGATATCAAGATCTGGCCTCGGCCGGGTAAAAGGAACCTCTAGCTAGCCGACTCACTATAGGGATAATCGCCCTGAGCAAAGACC” the figure was -0.304 ± 0.0906 log2FC; with “CTCGAGGATATCAAGATCTGGCCTCGGCGTATTAAAAGGAACCTCTAGCTAGCCGACTCACTATAGGGATAATCGCCCTGAGCAAAGACC”, 2.14 ± 0.0726 log2FC; with “CTCGAGGATATCAAGATCTGGCCTCGGCCGCCCAGGCGGAACCTCTAGCTAGCCGACTCACTATAGGGATAATCGCCCTGAGCAAAGACC”, -0.81 ± 0.134 log2FC.
